# Measurements published in PubChem BioAssay (NCATS).
# Inconclusive results are not listed. Entries that show only a call come without a potency. Values without a mark were called inactive. Active and inactive are the calls of the source. Calls follow the shape of the dose curve; as a rule, active = well fitted cell-killing curve with a large enough effect; inconclusive = small, poorly fitted or top-dose-only effect, or effect the other way; inactive = flat fitted curve, though single readings scatter.
# System: PA-1
# Assay: Primary qHTS to identify gynecologic anti-cancer compounds using libraries of approved drugs and bioactive compounds (AID 1345084); also: nearly all actives have a fitted effect of over 55% in size
# Settings: Gynecologic cancer cell panel viability, ATPlite luminescence, 48 h; series mostly up to 57.5 µM
# Summary of the method: (§1)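 Cells, 1,000 per well, plated 16 h, then exposed 48 h at 37 C to compounds. Viability by ATPlite luminescence after 15 min at room temperature.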
# Potency is read from the fitted curve at half-maximal effect.
SMILES,Potency,"activity change, negative = cytotoxicity"
O=C(Nc1ccn(Cc2ccc(O)cc2C(F)(F)F)n1)c1c(F)cccc1F,inactive,–
CC(O)C(C)n1ncn(-c2ccc(N3CCN(c4ccc(OCC5COC(Cn6cncn6)(c6ccc(Cl)cc6Cl)O5)cc4)CC3)cc2)c1=O (configuration not stated),inactive,–
CN(C)C(=O)Nc1cccc(-c2ccc(N(C)C)cc2)c1,inactive,–
COc1nc2ccc(Br)cc2cc1[C@@H](c1ccccc1)[C@@](O)(CCN(C)C)c1cccc2ccccc12,inactive,–
C=C1CC[C@@H](O)[C@]2(C)C[C@H]3OC(=O)C(=C)[C@H]3CC12 (some centres not stated),inactive,–
C[C@@H]1O[C@@H](O[C@H]2[C@@H](OC(=O)[C@]34CCC(C)(C)CC3C3=CCC5[C@@]6(C)C[C@H](O)[C@H](O[C@@H]7O[C@H](CO)[C@@H](O)[C@H](O)[C@H]7O[C@@H]7OC[C@@H](O)[C@H](O)[C@H]7O)[C@@](C)(C(=O)O)C6CC[C@@]5(C)[C@]3(C)CC4)OC[C@H](O)[C@@H]2O)[C@H](O)[C@H](O)[C@H]1O[C@@H]1OC[C@@H](O)[C@H](O)[C@H]1O (some centres not stated),–,-26.7% [at 6.55 µM]
COc1ccc(N2CCN(C(=O)c3cc4c(s3)-c3ccccc3S(=O)(=O)C4)CC2)cc1,inactive,–
C=C1/C(=C/C=C2\CCC[C@]3(C)[C@@H]([C@@H](C)OCCC(O)(CC)CC)CC[C@@H]23)C[C@@H](O)C[C@@H]1O,inactive,–
CCOc1cc(C(C)(C)C)ccc1C1=N[C@@](C)(c2ccc(Cl)cc2)[C@@](C)(c2ccc(Cl)cc2)N1C(=O)N1CCN(CC(=O)N2CCOCC2)CC1,10 µM (active),–
Fc1ccc(N2CCCCC2)c(NC(=S)c2ccncc2)c1,inactive,–
CCC(C(C)O)n1ncn(-c2ccc(N3CCN(c4ccc(OCC5COC(Cn6cncn6)(c6ccc(F)cc6F)C5)cc4)CC3)cc2)c1=O (configuration not stated),inactive,–
NC(=O)N1CCC(CC(=O)N2CCC(C3c4ncc(Br)cc4CCc4cc(Cl)cc(Br)c43)CC2)CC1 (configuration not stated),inactive,–
CC(C)c1cccc(C(C)C)c1NC(=O)Nc1ccc(Sc2ccc([N+](=O)[O-])cc2)cc1,inactive,–
CCCCNc1ncc(-c2ccc(CN3CCOCC3)cn2)c(NC2CCC(O)CC2)n1 (configuration not stated),inactive,–
CC(=O)OC1C(OC(=O)c2ccccc2)C2C(=C(C)CCC2(C)C)C23CCC(C)(C2)C(=O)CC13 (configuration not stated),inactive,–
COc1ccc2[nH]c(=O)c3c(c2c1)OC(C)(C)C=C3,inactive,–
O=C(N[C@@H]1CCCc2c1cnn2-c1ccc(F)cc1F)c1ccccn1,inactive,–
CCCc1ccc(OCC(=O)N(Cc2nc(-c3cccnc3)no2)C(C)C)cc1,inactive,–
CC(C)OC(=O)N1CCC(Oc2ncnc3c2cnn3-c2ccc(S(C)(=O)=O)cc2F)CC1,inactive,–
Cc1c(C2=CCN(C(=O)N(C)C(C)C)CC2)nnn1-c1cccnc1F,inactive,–
CC1=C(c2ccc(NC(=O)c3c(F)cccc3F)cc2)CN(c2nccs2)CC1,inactive,–
CCCc1cc2c(N3CCN(C4=NCC(C)(C)S4)CC3)ncnc2s1,inactive,–
O=C(NCCO)c1cccc(-c2cc(Nc3ccc(OC(F)(F)F)cc3)ncn2)c1,inactive,–
CS(=O)(=O)Nc1ccc2oc3c(OC(F)F)ccc(C(=O)Nc4c(Cl)cncc4Cl)c3c2c1,inactive,–
O=c1cc(NCCCN[C@@H]2CCOc3c(Br)cc(Br)cc32)[nH]c2ccsc12,inactive,–
Clc1ncoc1-c1c[nH]c2ccccc12,inactive,–
CCn1c(=O)c(-c2ccc(Cl)cc2Cl)cc2cnc(Nc3ccc(N4CCNCC4)c(F)c3)nc21,inactive,–
C=C1C(=O)O[C@@H]2[C@H]1CC[C@H](C)[C@]1(CCC(=O)O1)C2(C)O (some centres not stated),inactive,–

# System: SKOV3
# Assay: as above
# Settings: Gynecologic cancer cell panel viability, ATPlite luminescence, 48 h; series mostly up to 57.5 µM
# Summary of the method: as §1
SMILES,Potency,"activity change, negative = cytotoxicity"
O=C(Nc1ccn(Cc2ccc(O)cc2C(F)(F)F)n1)c1c(F)cccc1F,inactive,–
CC(O)C(C)n1ncn(-c2ccc(N3CCN(c4ccc(OCC5COC(Cn6cncn6)(c6ccc(Cl)cc6Cl)O5)cc4)CC3)cc2)c1=O (configuration not stated),inactive,–
C[C@@H]1CCCN1CCc1cc2cc(-c3ccc(C#N)cc3)ccc2o1,inactive,–
COc1nc2ccc(Br)cc2cc1[C@@H](c1ccccc1)[C@@](O)(CCN(C)C)c1cccc2ccccc12,inactive,–
Cn1ncc(Cl)c1-c1cc(C(=O)N[C@H](CN)Cc2ccc(F)c(F)c2)oc1Cl,4.47 µM (active),–
C=C1CC[C@@H](O)[C@]2(C)C[C@H]3OC(=O)C(=C)[C@H]3CC12 (some centres not stated),inactive,–
C[C@@H]1O[C@@H](O[C@H]2[C@@H](OC(=O)[C@]34CCC(C)(C)CC3C3=CCC5[C@@]6(C)C[C@H](O)[C@H](O[C@@H]7O[C@H](CO)[C@@H](O)[C@H](O)[C@H]7O[C@@H]7OC[C@@H](O)[C@H](O)[C@H]7O)[C@@](C)(C(=O)O)C6CC[C@@]5(C)[C@]3(C)CC4)OC[C@H](O)[C@@H]2O)[C@H](O)[C@H](O)[C@H]1O[C@@H]1OC[C@@H](O)[C@H](O)[C@H]1O (some centres not stated),–,-18.3% [at 6.55 µM]
COc1ccc(N2CCN(C(=O)c3cc4c(s3)-c3ccccc3S(=O)(=O)C4)CC2)cc1,inactive,–
C=C1/C(=C/C=C2\CCC[C@]3(C)[C@@H]([C@@H](C)OCCC(O)(CC)CC)CC[C@@H]23)C[C@@H](O)C[C@@H]1O,inactive,–
CCOc1cc(C(C)(C)C)ccc1C1=N[C@@](C)(c2ccc(Cl)cc2)[C@@](C)(c2ccc(Cl)cc2)N1C(=O)N1CCN(CC(=O)N2CCOCC2)CC1,inactive,–
Fc1ccc(N2CCCCC2)c(NC(=S)c2ccncc2)c1,inactive,–
CCC(C(C)O)n1ncn(-c2ccc(N3CCN(c4ccc(OCC5COC(Cn6cncn6)(c6ccc(F)cc6F)C5)cc4)CC3)cc2)c1=O (configuration not stated),inactive,–
NC(=O)N1CCC(CC(=O)N2CCC(C3c4ncc(Br)cc4CCc4cc(Cl)cc(Br)c43)CC2)CC1 (configuration not stated),inactive,–
CC(C)c1cccc(C(C)C)c1NC(=O)Nc1ccc(Sc2ccc([N+](=O)[O-])cc2)cc1,inactive,–
Nc1nccc(-c2c(-c3ccc(F)cc3)ncn2C2CCCCC2)n1,inactive,–
CC(=O)C1(C)CCC2C3C=C(C)C4=CC(=O)CCC4(C)C3CCC21C (configuration not stated),inactive,–
COc1ccc2[nH]c(=O)c3c(c2c1)OC(C)(C)C=C3,inactive,–
CCN(CC)CCCCCCNc1cc(OC)cc2c(C)ccnc12,inactive,–
CCCc1ccc(OCC(=O)N(Cc2nc(-c3cccnc3)no2)C(C)C)cc1,inactive,–
CC(C)OC(=O)N1CCC(Oc2ncnc3c2cnn3-c2ccc(S(C)(=O)=O)cc2F)CC1,inactive,–
Cc1c(C2=CCN(C(=O)N(C)C(C)C)CC2)nnn1-c1cccnc1F,inactive,–
CC1=C(c2ccc(NC(=O)c3c(F)cccc3F)cc2)CN(c2nccs2)CC1,inactive,–
CCCc1cc2c(N3CCN(C4=NCC(C)(C)S4)CC3)ncnc2s1,25.1 µM (active),–
O=C(NCCO)c1cccc(-c2cc(Nc3ccc(OC(F)(F)F)cc3)ncn2)c1,inactive,–
CS(=O)(=O)Nc1ccc2oc3c(OC(F)F)ccc(C(=O)Nc4c(Cl)cncc4Cl)c3c2c1,inactive,–
O=c1cc(NCCCN[C@@H]2CCOc3c(Br)cc(Br)cc32)[nH]c2ccsc12,inactive,–
Clc1ncoc1-c1c[nH]c2ccccc12,inactive,–
C=C1C(=O)O[C@@H]2/C=C(\C)CC/C=C(\C)CC[C@@H]12,inactive,–
C=C1C(=O)O[C@@H]2[C@H]1CC[C@H](C)[C@]1(CCC(=O)O1)C2(C)O (some centres not stated),inactive,–
